# Assay results reported in PubChem BioAssay (EPA / NIEHS).
# Calls of active or inactive are those of the source. Rule for the calls: active = hit-call score of the fitted dose curve at least 0.9, where 1 is the maximum; inactive = score below 0.9.
# Read-out: growth arrest and DNA damage 45 (GADD45B), GADD45B (gene 4616)
# Assay: LTEA_HepaRG_GADD45B: Life Technologies and Expression Analysis (LTEA) Assay for growth arrest and DNA damage 45 (GADD45B) using HepaRG (AID 2283461)
# Conditions: mRNA level, 48 h; actives raise or lower the signal
# Experimental: LTEA_HepaRG is a cell based, multiplexed-readout assay that uses HepaRG, a human liver cell line, with measurements taken at 48 hours after chemical dosing on a 96-well plate.LTEA_HepaRG_GADD45B is one of 102 assay component(s) measured in the LTEA HepaRG cell culture assay. It is a marker of Cell proliferation, survival, death.Data from the assay component LTEA_HepaRG_GADD45B was analyzed into 1 endpoint. This assay endpoint, LTEA_HepaRG_GADD45B, was analyzed with bidirectional fitting relative to DMSO as the negative control and baseline of activity. Using a type of inducible reporter, measures of mRNA induction for gain or loss-of-signal activity can be used to understand regulation of transcription factor activity. To generalize the intended target to other relatable targets, this assay endpoint is annotated to the mutagenicity response intended target family, where the subfamily is Cell proliferation, survival, death.
# A total of 1060 chemcials from the ToxCast library were tested in eight-point concentration-response experiments. Cell culture and cytotoxicity assays were conducted at Thermo Fisher Scientific's Custom Services facility (Madison, WI). A single lot of human HepaRG cells (Thermo Fisher Scientific, Frederick, MD) was used for the cell culture experiments. 96-well format collagen type I coated plates of human HepaRG cells were prepared using established methods. Briefly, cryopreserved HepaRG cells were thawed, plated at a density of approximately 100,000 cells/well in HepaRG Thaw, Plate, and General Purpose media (HPRG770, Thermo Fisher Scientific), and incubated for 48 hours. 0.5% DMSO was selected as vehicle control to balance the requisite need of DMSO in HepaRG cultures to maintain differentiation (for example, baseline metabolism, proportions of hepatocytes vs. cholangiocytes), while enabling further hepatic receptor pathway activation (for example, PXR and CAR) in response to chemical exposure. 48 hours after plating, the culture medium was replaced with HepaRG Serum-Free Incudtion Media. Cells were exposed to each test chemical in duplicate and maintained in CO2 incubators for another 48 hours. Chemical plates were thawed to room temperature and 200x concentrations of treatment groups were prepared. 8-point conentration-reponse curves were made with the highest exposure at 100 uM, followed by half-log dilutions, all in 0.5% DMSO. Each test plate contained variouse controls, induction positive controls (1mM phenobarbital), cytotoxicity positive controls ([…] aflatoxin B1), vehicle controls (0.5% DMSO), and total lysis controls (0.5% DMSO). Cell morphology images were taken using an Essen IncuCyte FLR automated microscope, with six 96-well plates imaged in about 24 minutes. Images were captured and exported and JPEG files. Spent culture media was transfered to black-well plates for the LDH assay, and remaining media was sorted at -80 C for later use. Cells were treated with RLT buffer and frozen until shipped for gene expression analysis. Total RNA was isolated from the cell suspension in 75 uL of Buffer RLT (Qiagen, Germantown, MD 20874) by Quintiles/Expression Analysis (Durham, NC) using a custom isolation procedure. Total RNA from each plate well was transferred to a preamplification plate. Fluidigm's 96.96 Dynamic ArrayTM (Fluidigm, Amsterdam, the Netherlands) technology was used for gene expression analyses by quantitative reverse transcription polymerase chain reaction (qRT-PCR, performed by Quintiles/Expression Analysis, Durham, NC)89. Standard TaqManTM Assays (Applied Biosystems/ThermoFisher Scientific, Foster City, CA) were used to assess the expression of 93 genes selected based on their selectivity and sensitivity to important hepatic receptors known to be modulated by environmental chemicals; importance in human hepatocyte functionality; and hepatotoxicity. […]
Structure (SMILES),outcome,AC50
Cc1ccc(C)c(O)c1C,inactive,
CCCCCCC(=O)OCC,inactive,
Nc1ccccc1N,,50 µM (active)
CCCCC(CC)COC(=O)CC(C(=O)OCC(CC)CCCC)S(=O)(=O)O (stereo not given),,82.2 µM (active)
CCc1c(C(=O)NN2CCCCC2)nn(-c2ccc(Cl)cc2Cl)c1-c1ccc(Br)cc1,,50 µM (active)
Oc1ccc2ccccc2c1N=Nc1ccccc1,,31 µM (active)
CC(CO)OC(C)CO (stereo not given) (tested in a mixture with another compound),inactive,
CCCCCCCCCCCCCO,inactive,
O=C(OCCCCCOC(=O)c1ccccc1)c1ccccc1,inactive,
COCCOCCOC,inactive,
CCCCOC(=O)CCCCCCCCC(=O)OCCCC,inactive,
Nc1ccc2c(c1)C(=O)c1ccccc1C2=O,,9.75 µM (active)
Cc1cccc(Nc2cc(Cl)nc(SCC(=O)O)n2)c1C,inactive,
NS(=O)(=O)c1cc2c(cc1Cl)NCNS2(=O)=O,inactive,
O=c1c(O)c(-c2ccc(O)c(O)c2)oc2cc(O)cc(O)c12,inactive,
C[Si]1(C)O[Si](C)(C)O[Si](C)(C)O[Si](C)(C)O1,inactive,
C=CCc1ccc(O)c(OC)c1,inactive,
COc1cc(C=O)ccc1O,inactive,
FC(F)(F)C(F)(F)C(F)(F)C(F)(F)C(F)(F)C(F)(F)CCI,inactive,
COc1ccc(S(=O)(=O)N2C(=O)[C@@](c3ccccc3OC)(N3C[C@H](O)C[C@H]3C(=O)N(C)C)c3cc(Cl)ccc32)c(OC)c1,inactive,

Structure (SMILES),outcome,AC50
Cc1oc(-c2ccccc2)nc1CCOc1cccc2c1ccn2CCC(=O)O,,75.8 µM (active)
Clc1cc(Cl)c(Cl)cc1Cl,inactive,
CCCCN(CCCC)CCCC,inactive,
Cc1ccc(Cl)cc1,inactive,
Oc1ccc2c(c1)OC[C@@H](N1CCC(O)(c3ccc(F)cc3)CC1)[C@H]2O,inactive,
CN1CCN(Cc2cc(-c3ccc4[nH]c(=O)oc4c3)co2)[C@@H](c2ccc(F)cc2)C1,inactive,
O=[N+]([O-])C(CO)(CO)CO,inactive,
O=C(N[C@@H](Cc1ccccc1)[C@@H](O)C(=O)N1C[C@@H](O)[C@@H](O)C1)c1cc2cc(Cl)ccc2[nH]1,inactive,
Cc1ccc(N(C)C)cc1,inactive,
CC=Cc1ccc(O)c(OC)c1,inactive,
O=C(O)Cc1ccccc1Nc1c(Cl)cccc1Cl,inactive,
COc1ccc(C)cc1N,inactive,
OC[C@@H](O)[C@@H](O)[C@H](O)[C@H](O)CO,inactive,
CCNc1cccc(C)c1,inactive,
CCCCCCCCCCC,inactive,
Cc1c(C(=O)O)c(O)cc2c1C(=O)c1c(O)c([C@@H]3O[C@H](CO)[C@@H](O)[C@H](O)[C@H]3O)c(O)c(O)c1C2=O,inactive,
Cc1ccccc1Cl,inactive,
CCCCc1ccc2c(n1)[C@@H](c1ccc(OC)cc1C[C@H](C)C(=O)O)[C@H](C(=O)O)[C@H]2c1ccc2c(c1)OCO2,inactive,
CCCCCCCC=O,inactive,
CNC(=O)[C@H]1O[C@@H](n2cnc3c(NCc4cc(Cl)ccc4OCc4cc(C)no4)ncnc32)[C@H](O)[C@@H]1N,inactive,
